Source: the supplement of paper PMC12340641

Key:
[1] = target: IKZF1 (dCK*-IKZF1 fusion in HEK293FT) (UniProt Q13422); assay: inhibition of IKZF1 HTRF signal (DMSO = 0%, pomalidomide 10 uM = 100%); higher = lower IKZF1 protein level; conditions: compound concentration: 5 uM, overnight (~20 h)
Summary of the method: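 HEK293FT cells stably expressing a dCK*-IKZF1 fusion (2000/well, 384-well) were treated overnight at 37 °C with 5 μM compound in single wells. They were then lysed 30 min at room temperature, and lysate was incubated overnight with a commercial HTRF total-IKZF1 antibody kit. The time-resolved FRET ratio (665/620 nm) was background-subtracted. Percent inhibition of IKZF1 signal was normalised per plate to vehicle (0%) and a reference degrader (100%).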

HEK293FT dCK*-only = assay: relative growth in counter assay (no AraC = 100%, AraC + DMSO = 0%); higher = more growth rescue independent of IKZF1; conditions: compound concentration: 5 uM; AraC concentration: 0.3 uM; overnight pretreatment + 4 days AraC
Summary of the method: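 In 384-well plates, 300 HEK293FT cells per well expressing an engineered kinase construct alone got 5 μM compound 2 h after seeding. After overnight at 37 °C, 0.3 μM nucleoside suicide substrate plus medium was applied for 4 days. Counting of Hoechst 33342-stained nuclei by imaging on day 5 was normalised per plate, with 100% for no-substrate wells and 0% for substrate plus vehicle.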

HEK293FT dCK*-IKZF1 = assay: relative growth recovery (pomalidomide 10 uM = 100%, DMSO = 0%); higher = more growth rescue (IKZF1 fusion degradation); conditions: compound concentration: 5 uM; AraC concentration: 0.3 uM; overnight pretreatment + 4 days AraC
Summary of the method: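 HEK293FT cells stably expressing an engineered deoxycytidine kinase–IKZF1 fusion were seeded at 300 per well in 384-well plates and given 5 μM compound 2 h later. After overnight incubation at 37 °C, a nucleoside suicide substrate at 0.3 μM was added with medium for 4 days, and on day 5 Hoechst 33342-stained nuclei were counted by whole-well imaging. Growth recovery was normalised per plate between a reference degrader and vehicle, set to 100% and 0% respectively, and the values are means of duplicates run on different days.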

Chain of IKZF1 (dCK*-IKZF1 fusion in HEK293FT) (Q13422 whole entry, looked up, the tested form may be a part): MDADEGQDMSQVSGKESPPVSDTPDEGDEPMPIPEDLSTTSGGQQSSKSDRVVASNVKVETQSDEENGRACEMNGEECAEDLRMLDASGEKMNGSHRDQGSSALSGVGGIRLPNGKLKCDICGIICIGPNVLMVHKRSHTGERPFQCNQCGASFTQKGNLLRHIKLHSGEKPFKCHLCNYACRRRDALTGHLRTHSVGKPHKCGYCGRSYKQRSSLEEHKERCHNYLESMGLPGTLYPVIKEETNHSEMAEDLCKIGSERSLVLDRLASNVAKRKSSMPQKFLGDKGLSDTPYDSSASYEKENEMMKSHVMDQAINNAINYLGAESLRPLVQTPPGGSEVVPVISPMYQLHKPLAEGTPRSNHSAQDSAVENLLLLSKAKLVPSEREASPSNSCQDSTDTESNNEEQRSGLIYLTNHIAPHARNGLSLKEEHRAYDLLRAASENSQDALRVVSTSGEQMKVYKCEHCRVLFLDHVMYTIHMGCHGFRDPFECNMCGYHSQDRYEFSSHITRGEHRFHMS

SMILES | inhibition of IKZF1 HTRF signal [1] [%] | relative growth in counter assay (HEK293FT dCK*-only) [%] | relative growth recovery (HEK293FT dCK*-IKZF1) [%]
O=C(CCCN1CCC2(CC1)C(=O)NCN2c1ccccc1)c1ccc(F)cc1 [spiperone] | -3.55 | -1.41 | -0.995
N#Cc1cn([C@@H]2O[C@H](CO)[C@@H](O)[C@H]2O)c2ncnc(N)c12 [toyocamycin] | 44.4 | -34.2 | -12.9
O=C(Nc1ccc(Br)cc1)c1cc(Br)cc(Br)c1O [tribomsalan] | 13.9 | -2.64 | -2.67
COc1cc2cc(c1Cl)N(C)C(=O)C[C@H](OC(=O)C(C)C)[C@]1(C)O[C@H]1[C@H](C)[C@@H]1C[C@@](O)(NC(=O)O1)[C@H](OC)/C=C/C=C(\C)C2 [Ansamitocin P-3] | -18.7 | -34.3 | -12.4
O=c1[nH]c2ccccc2n1C1CCN(CCCC(c2ccc(F)cc2)c2ccc(F)cc2)CC1 | -18.9 | 3.23 | 5.47
C[C@@]1(CO)[C@H](O)CC[C@@]2(C)[C@H]1CC[C@H]1C[C@@H]3C[C@@]12CC[C@]3(O)CO [Aphidicolin] | -14.2 | -34.1 | -12.3
